Measurements from PubChem BioAssay (Tox21).
A number with no mark means an inactive call. A call without a number means that no potency is given here. The source made the active and inactive calls. Calls come from the whole dose curve.

Target: Estrogen receptor (Homo sapiens) (UniProt P03372)
Experiment: qHTS assay to identify small molecule agonists of the estrogen receptor alpha (ER-alpha) signaling pathway in the presence of an antagonist (AID 1259383); note: top concentration of the series differs between compounds; nearly all actives have a fitted effect of over 15% in size
Settings: VM7Luc4E2 cells, ERE-luciferase, +ICI-182,780, 22 h; series mostly up to 92.4 µM
Source text: National Center for Advancing Translational Sciences [NCATS] NIH Chemical Genomics Center [NCGC] U.S. Environmental Protection Agency [EPA] National Institutes of Environmental Health Sciences [NIEHS] National Toxicology Program [NTP] Assay overview: Estrogen receptor (ER), a member of nuclear hormone receptor plays an important role in development, metabolic homeostasis and reproduction. Two subtypes of ER, ER-alpha and ER-beta, have similar expression patterns with some uniqueness in both types. Endocrine disrupting chemicals (EDCs) and their interactions with steroid hormone receptors like ER causes disruption of normal endocrine function. Therefore, it is important to understand the effect of environmental chemicals in ER signaling pathway. For identifying ER agonists, VM7Luc4E2 cell line has been used in the current assay. VM7Luc4E2 cell line (provided by Denison MS, University of California) endogenously expresses full-length ER-alpha and is stably transfected with a plasmid containing four estrogen responsive elements (ERE) upstream of a luciferase reporter gene. This current screening for measuring luciferase reporter gene activity using VM7Luc4E2 cells against Tox21 10K library collection is a confirmation study on agonist mode screening in presence of ER-antagonist (ICI-182,780) at 10.0nM final concentration.
Assay Protocol Summary: VM7Luc4E2 cells were cultured in phenol red free assay medium containing 10% charcoal stripped FBS for 5 days prior to the assay. The cells were dispensed at 4,000 cells in 4uL of assay medium per well into white wall/solid-bottom 1536-well plates (Corning Life Sciences, Corning, NY) using a Multidrop Combi (Thermo Fisher Scientific Inc., Waltham, MA) dispenser. After the assay plates were incubated at 37C and 5% CO2 for 24hr, 1uL of 10.0nM (final concentration) ICI-182,780 or assay buffer was added using two separate tips of Flying Reagent Dispenser (FRD, Aurora Discovery, San Diego, CA). Then 23nL of compounds dissolved in DMSO at 15 concentrations and positive controls or DMSO only was transferred to the assay plates by a Pintool station (Wako, San Diego, CA). The assay plates were incubated at 37C and 5% CO2 for 22hr. For luciferase read, 4uL/well ONE-Glo reagent (Promega Corporation, Madison, WI) was added to each well using FRD and after 30min incubation at room temperature, luminescence signal was measured on ViewLux plate reader (PerkinElmer, Shelton, CT).

Chain of Estrogen receptor (Homo sapiens) (P03372 whole entry, looked up): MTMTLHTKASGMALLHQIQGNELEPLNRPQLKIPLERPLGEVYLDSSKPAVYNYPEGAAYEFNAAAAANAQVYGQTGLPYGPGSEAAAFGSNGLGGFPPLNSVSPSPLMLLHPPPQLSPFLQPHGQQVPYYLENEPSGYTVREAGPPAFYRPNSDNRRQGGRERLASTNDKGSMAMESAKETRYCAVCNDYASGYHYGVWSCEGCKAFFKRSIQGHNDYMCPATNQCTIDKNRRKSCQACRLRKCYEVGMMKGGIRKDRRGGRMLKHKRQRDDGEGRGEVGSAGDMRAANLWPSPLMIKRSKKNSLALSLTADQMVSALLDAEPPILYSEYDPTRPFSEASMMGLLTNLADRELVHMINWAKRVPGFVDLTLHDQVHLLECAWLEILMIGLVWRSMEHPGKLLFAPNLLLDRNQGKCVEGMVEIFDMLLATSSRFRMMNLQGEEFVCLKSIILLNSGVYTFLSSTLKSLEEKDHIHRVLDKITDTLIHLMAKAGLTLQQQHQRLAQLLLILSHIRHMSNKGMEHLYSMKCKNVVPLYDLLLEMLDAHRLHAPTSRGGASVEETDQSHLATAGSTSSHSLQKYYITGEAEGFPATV

SMILES	Potency	activation
COc1cc2nc(N3CCN(C(=O)C4CCCO4)CC3)nc(N)c2cc1OC (stereo not given)	inactive	–
CC(C)(C)C(=O)CCc1ccc(Cl)cc1	inactive	–
CC/C=C/CCCCCCCCCCOC(C)=O	inactive	–
CCCCc1ccc(Cl)cc1	inactive	–
O=C1CCCc2c(O)cccc21	inactive	–
CCOC(=O)c1ccc(N(C)C)cc1	inactive	–
CC(C)(O)CCCC1=CCC(C=O)CC1 (stereo not given)	inactive	–
Cc1cccc(N)n1	inactive	–
CN1CCN(C(=O)C2CCCCC2)CC1	inactive	–
CCCCOCCCC	inactive	–
C=CC(=O)OCC[N+](C)(C)C	inactive	–
CCC(C)SSC(C)CC (stereo not given)	inactive	–
Cc1ccc(N)nc1	inactive	–
CSC(=O)c1cccc2nnsc12	inactive	–
CC(C)C[P+](C)(CC(C)C)CC(C)C	inactive	–
O=C(CCBr)N1CCN(C(=O)CCBr)CC1	inactive	–
CCCCN=C(N)N=C(N)N	inactive	–
CCCCC(CC)COC(=O)CC#N (stereo not given)	inactive	–
CCOC(=O)CN1CCCC1=O	inactive	–
COc1cnc(NS(=O)(=O)c2ccc(N)cc2)nc1	inactive	–

SMILES	Potency	activation
CCC(C)c1nccnc1OC (stereo not given)	inactive	–
CCCCNCC	inactive	–
CCN1CCN(C(=O)N[C@@H](C(=O)N[C@@H]2C(=O)N3[C@@H]2SC(C)(C)[C@H]3C(=O)O)c2ccccc2)C(=O)C1=O	inactive	–
Clc1ccc2c(c1)Nc1ccccc1S2	inactive	–
CCCCCCCCCCCCCC(=O)OCC	inactive	–
COc1cc(OC)cc(OC)c1	inactive	–
c1coc(Cn2cccc2)c1	inactive	–
C[Si](C)(C)O[Si](O)(O)O	inactive	–
O=C1c2ccccc2C(=O)N1CO	inactive	–
Cc1ccc(S(=O)(=O)NC(=O)NN2CC3CCCC3C2)cc1 (stereo not given)	inactive	–
C[C@@H]1NC(=O)[C@@H](N)CNC(=O)[C@H](C2CCNC(N)=N2)NC(=O)/C(=C/NC(N)=O)NC(=O)[C@H](CNC(=O)C[C@@H](N)CCCN)NC1=O (stereo not given in full)	–	1.04% [at 0.349 µM]
O=Cc1ccc(C(=O)O)cc1	inactive	–
CC1(C)S[C@@H]2[C@H](NC(=O)Cc3ccccc3)C(=O)N2[C@H]1C(=O)O (tested in a mixture with another compound)	inactive	–
Nc1ccc(C(=O)NCC(=O)O)cc1	inactive	–
C=CCOC(=O)CCCCCCCC	inactive	–
NNC(=O)OCc1ccccc1	inactive	–
O=C(O)Cc1c(Cl)ccc(Cl)c1Cl	inactive	–
CC(=O)Nc1ccc(OCCOCCOc2ccc(NC(C)=O)cc2)cc1	inactive	–
CCN(CC)CC	inactive	–
COCc1nnc(-c2ccc[n+]([O-])c2)n1-c1c(Cl)c(Cl)cc2[nH]c(=O)c(=O)[nH]c12	inactive	–
